TDP1 cell CPT: DT40-hTDP1 cell growth loss with CPT; chicken DT40 Tdp1-/-;hTDP1 cells + 20 nM CPT, ATP luminescence, 48 h; Potency, µM (titrated, usually from 46.2 µM), inactives show top-dose activity change, negative = growth inhibition, hits mostly inhibitors; hit rate 12% among 420,000; note: potency is the fitted concentration of half-maximal effect; nearly all actives have a fitted effect of over 55% in size
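Cell growth measured by CellTiter-Glo luminescence after a minimum 48 h, 37 C compound exposure with 20 nM CPT in Tdp1-knockout DT40 cells stably expressing hTDP1, seeded 400/well; qHTS titration format.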
TDP1 cell noCPT: qHTS for Inhibitors of human tyrosyl-DNA phosphodiesterase 1 (TDP1): qHTS in cells in absence of CPT. DT40 Tdp1-/- hTDP1 cells, no CPT, ATP luminescence, 48 h. Potency, µM (titrated, usually from 46.2 µM), without a hit: at the top dose activity change, negative = growth inhibition, most hits filed as inhibitors. hit rate 15% among 420,000; note: potency is the fitted concentration of half-maximal effect; nearly all actives have a fitted effect of over 55% in size
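Compound effects on proliferation are scored in DT40 Tdp1-/-;hTDP1 cells in the absence of CPT. ATP levels (CellTiter-Glo luminescence) are recorded after a ≥48 hr, 37 °C incubation.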
HT1080-NT tox: kills 2HG-producing HT-1080-NT fibrosarcoma cells | Potency, µM (series often up to 46.1 µM), inactives show at the top dose activity, negative = less viability, most hits filed as cytotoxic | AID 686970 | hit rate 1.6% among 360,000 | HT-1080-NT fibrosarcoma viability, CellTiter-Glo ATP luminescence, 48 h;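 note: NT is the 2HG producing partner of a matched IDH1 knockdown line; potency is the fitted concentration of half-maximal effect; 0% = DMSO-treated cells and -100% = media-only wells without cells; nearly all actives have a fitted effect of over 55% in size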
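Fibrosarcoma NT cells, 750 per well in 5% FBS RPMI, were exposed to compound for 48 hours. Viability: CellTiter-Glo luminescence.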
IL1B secr inh: blocks inflammasome-driven IL-1 beta release; hit rate 4.7% among 360,000; THP-1 LPS/ATP IL-1B secretion, AlphaLISA, 16 h; active compounds read low; activity change, % at 57.5 µM; AID 743279; in the data active = activity change below about -50%; inconclusive = mostly about -30% to -49%
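Secreted IL-1B measured by AlphaLISA bead assay after 16 h compound exposure of THP-1 cells; compounds (final up to 57.5 uM) added 1 h before LPS (250 ng/mL) and ATP (1.25 mM) stimulation; lower signal means less secretion.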
HT1080 IDH1KD tx: toxicity to HT-1080 IDH1 knockdown cells (counter line); HT-1080 IDH1 knockdown viability, ATP luminescence, 48 h; AID 686971; Potency, µM (series often up to 46.1 µM), for the others: at the highest dose activity, negative = toxicity, actives largely listed as cytotoxic; hit rate 2% among 360,000;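 note: potency is the fitted concentration of half-maximal effect; 0% = DMSO wells and -100% = cell-free medium wells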
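Luminescent ATP read-out (CellTiter-Glo, 10 min at room temperature) after 48 h compound exposure at 37 °C gave viability of IDH1-knockdown HT-1080 cells. Activity was normalised to DMSO and cell-free wells, then fitted as concentration-response curves.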
An asterisk follows results filed as active; ? = inconclusive; · = no result given; ! = a repeat was not active. Rows were chosen to be rich in hits. Some 19% of all compounds tested hit in one or more screens of this group. Unless noted, calls come from the whole dose curve; as a rule, active = well fitted curve in the direction sought with a large enough effect; inconclusive = small, poorly fitted or top-dose-only effect, or another doubt; inactive = no such curve, though single readings can be large; an effect the other way counts as inactive or inconclusive. Unless noted, % is set by controls: 0 for no effect and ±100 for the full control effect.

SMILES	TDP1 cell CPT	TDP1 cell noCPT	HT1080-NT tox	IL1B secr inh	HT1080 IDH1KD tx
CCCc1ccc(OCc2nc(-c3ccc(NC(=O)c4ccco4)cc3)no2)cc1	?	?	?	32	?
Cc1ccc(OCCCCn2cnc3ccccc32)cc1	16µM*	21µM*	6%	-19	-9%
Cc1ccc(OCC(=O)NCCCNC(=O)c2cnccn2)cc1C	?	-1%	15%	7	10%
COc1cc(/C=N/NC(=O)c2ccc3c(c2)OCO3)ccc1O	-10%	25%	-11%	14	-7%
OCCN1CCN(CC/C=C2/c3ccccc3CSc3ccccc32)CC1	?	?	-10%	0	-21%
O=c1oc2ccccc2nc1/C=C(\O)c1ccccc1	?	?	-6%	39	-5%
CCN(CC)C(=O)OCc1c(-c2ccccc2)ncc2ccccc12	?	23µM*	-1%	-26	10%
COc1ccccc1CNC(=O)c1ccc2nc(C)c(N(C)Cc3ccc(NC(C)=O)cc3)n2c1	16µM*	15µM*	19%	-22	4%
Cc1cc(NC(=O)c2ccco2)ccc1NC(=O)c1ccco1	?	?	?	-10	-26%
CN(Cc1ccco1)c1ncncc1-c1ccccc1C(F)(F)F	12%	4%	·	·	·
COc1ccc(/C=C/C(=O)c2ccc(Cl)cc2)c(OC)c1	-20%	18µM*	-5%	0	2%
CC(=O)OCCN(C)c1cc(SC(C)C)c2nonc2c1[N+](=O)[O-]	13µM*	16µM*	?	-68*	?
CCC(=O)c1cccc(-c2ccccc2)c1CC	5%	-16%	-18%	-69*	-7%
COc1cccc(/C=N/NC(=O)Cn2nc(C)c([N+](=O)[O-])c2C)c1O	5.8µM*	5.8µM*	?	53	18µM*
Nc1nc(=S)[nH]c2n[nH]nc12	4.5µM*	3.5µM*	·	·	·
O=C(CN(c1cc(C(F)(F)F)ccc1Cl)S(=O)(=O)c1ccccc1)NCCc1ccccc1	?	21µM*	·	·	·
CCOC(=O)c1nnc(-c2ccccc2)nc1N1CCSCC1	-14%	?	10%	-4	10%
CN1CCN(c2cc(-c3cccc(C(=O)O)c3)nc3ccnn23)CC1	-15%	-13%	?	0	29%
CCOc1ccc(NC(=O)CN(c2ccccc2OCC)S(=O)(=O)c2ccccc2)cc1	?	18µM*	·	·	·
COc1ccc(OC)c(/C=C/C(=O)N2C(=O)c3cccc(N)c3C2=O)c1	4.6µM*	5.2µM*	?	-121*	16µM*
Cc1cc(Nc2ccccc2Cl)n2nc(-c3ccco3)nc2n1	?	26µM*	·	·	·
Cc1cc(C)cc(OCC(=O)N2N=C(C(F)(F)F)CC2(O)C(C)(C)C)c1 (configuration not stated)	?	?	18µM*	2	16µM*
CCOC(=O)c1c(NC(=O)c2ccc(C)cc2)sc2c1CCCCC2	10%	5%	·	·	·
CN(C(=O)CSc1nnc(C(F)(F)F)n1N)C1CCS(=O)(=O)C1 (configuration not stated)	-1%	-25%	1%	7	4%
O=C(N/N=C/c1cccnc1)c1ccccc1OCc1cccc(Br)c1	?	?	10%	-26	3%
SMILES	TDP1 cell CPT	TDP1 cell noCPT	HT1080-NT tox	IL1B secr inh	HT1080 IDH1KD tx
O=C1C2C3C=CC(CO)(O3)C2C(=O)N1c1ccccc1-c1ccccc1 (configuration not stated)	2.6µM*	4.1µM*	3.2µM*	-82*	1.6µM*
CCn1c(CC(=O)Nc2ccc(C)cc2)n[nH]c1=S	5%	-19%	12%	3	10%
CC(C)C(NS(=O)(=O)c1cccc2nsnc12)C(=O)NC1CCCCC1C (configuration not stated)	-4%	-3%	0%	3	-3%
CCCCCN1C(C(=O)c2ccccc2)=C(NC(=O)c2ccc(OC)cc2)c2ccccc2S1(=O)=O	?	23µM*	·	·	·
Cc1nc(C(F)(F)F)ccc1C(=O)N1CCC1(C)C(=O)NS(=O)(=O)c1cccc(F)c1 (configuration not stated)	-7%	1%	17%	23	23%
COc1ccc(C)cc1S(=O)(=O)N1CCN(S(=O)(=O)c2cc(C)ccc2OC)CC1	-13%	-15%	-1%	-4	1%
CCc1nc2c(OCCOC)cccn2c1N(C)C(=O)c1ccc(C)cc1	-3%	-4%	27%	6	12%
COc1cccc(CNC(=O)c2ccc(-c3nc(CS(=O)c4ccccc4)c(C)o3)cc2)c1 (configuration not stated)	?	16µM*	·	·	·
CC(C)c1cccc(-c2csc(C(C)(O)c3ccccc3)n2)c1 (configuration not stated)	?	23µM*	?	-12	?
COc1ccc(C)cc1NC(=O)CCS(=O)(=O)c1ccc2c(c1)CC(=O)N2C	-2%	6%	·	·	·
Clc1ccc(-c2nc3n(n2)Cc2ccccc2-3)cc1	-15%	-17%	-13%	12	-4%
COc1ccc2[nH]c(C)c(CCNC(=S)Nc3cc(C)ccc3C)c2c1	8.2µM*	9.2µM*	-17%	4	1%
CCOC(=O)N(C)c1c(CC)nc2c(OCc3ccc(F)cc3)cccn12	?	?	-7%	-10	6%
CCS(=O)(=O)c1cc([N+](=O)[O-])c(Sc2ccccc2NC(C)=O)s1	3.3µM*	5.2µM*	-1%	-18	-8%
S=C(NCCc1ccc(Cl)cc1)NC1CCCC1	?	?	9%	3	13%
O=C1NN(c2cccc(Br)c2)C(=O)/C1=C\c1ccc(N2CCOCC2)cc1	-5%	3%	0%	-3	4%
N=C(N)SCc1cn(-c2ccccc2)nc1-c1ccc(Br)cc1	9.2µM*	7.3µM*	5.2µM*	-77*	5.2µM*
O=C(CSc1nc2cc(Cl)ccc2s1)Nc1cccc(S(=O)(=O)N2CCOCC2)c1	?	21µM*	-6%	28	-13%
COc1ccc(C)cc1S(=O)(=O)N1CCN(C/C=C/c2ccccc2)CC1	?	15µM*	-4%	-2	-5%

From PubChem BioAssay
